Consider four compounds from PubChem BioAssay (EPA / NIEHS).

The structures appear in SMILES notation. “And” between values parts separate entries of the source, which are not always exact repeats. Equal values may be shown once. Inconclusive results are not listed. Where a structure was tested more than once in an assay, its records may differ in their call. The source made the active and inactive calls. The calls were made as follows: active = hit-call score of the fitted dose curve at least 0.9, where 1 is the maximum; inconclusive = response in the unintended direction; inactive = score below 0.9.

A short description of experiment [1]: ATG_XTT_Cytotoxicity: Cytotoxicity Assessment in the Attagene TRANS-FACTORIAL HepG2 Assay (AID 2283584).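 As to AC50: cells exposed to compound for 24 h before reading; active means loss of viability signal versus DMSO baseline.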 Put shortly: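 XTT readout of cell number in transfected HepG2 cells, 24 h post-dosing; DMSO serves as negative control and baseline, with activity taken as loss of viability signal.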
The nature of experiment [2]: TOX21_p53_BLA_p2_viability: Viability Assessment in the Tox21 HCT-116 p53 Agonism Beta-lactamase Assay, Phase 2 (AID 2283591).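 Also: compound exposure lasted 16 h at 37 °C; actives lower the ATP signal meaning cytotoxicity.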 The method, boiled down:
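Cytotoxicity readout: CellTiter-Glo ATP luminescence, 30 min at room temperature, after the beta-lactamase read. Cells were HCT116 exposed 16 h at 37C to compounds pin-transferred at 217-fold dilution from DMSO stocks.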

Experiment [3] addresses Cellular tumor antigen p53 (Homo sapiens) (UniProt P04637). The experiment can be described thus: TOX21_p53_BLA_p2_ratio: Tox21 HCT-116 p53 Agonism Beta-lactamase Assay, Ratio, Phase 2 (AID 2283592). The method, boiled down:
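In this cell-based reporter format, HCT116 cells were dosed with chemicals delivered from DMSO by 217-fold dilution and incubated 16 h at 37C. Emission at 460 and 530 nm after 2 h CCF4-AM loading provided the ratio, fitted upward versus DMSO.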

A short description of experiment [4]: TOX21_p53_BLA_p3_viability: Viability Assessment in the Tox21 HCT-116 p53 Agonism Beta-lactamase Assay, Phase 3 (AID 2283593).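 Also: cells exposed to compound for 16 h before reading.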 Put shortly:
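Cellular ATP was quantified by CellTiter-Glo luminescence, read after 30 min at room temperature. Beforehand, HCT116 cells (4000/well) received compound 5 h post-seeding, 217-fold diluted from DMSO, then incubated 16 h at 37C.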

The target in experiment [5] is Cellular tumor antigen p53 (Homo sapiens) (UniProt P04637). The experiment can be described thus: TOX21_p53_BLA_p3_ratio: Tox21 HCT-116 p53 Agonism Beta-lactamase Assay, Ratio, Phase 3 (AID 2283596). The method, boiled down:
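HCT116 p53-bla cells (4000/well) given compound in DMSO (217-fold dilution) after 5 h, incubated 16 h at 37C. CCF4-AM substrate 2 h at room temperature; 460/530 nm emission ratio, gain fitted against DMSO.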

Experiment [6] in a line: TOX21_p53_BLA_p4_viability: Viability Assessment in the Tox21 HCT-116 p53 Agonism Beta-lactamase Assay, Phase 4 (AID 2283597).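 Also: hits lower the luminescence signal meaning cytotoxicity.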 The method, boiled down: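 We seeded HCT116 p53 reporter cells at 4000/well and waited 5 h. We then added compounds in DMSO at a 217-fold dilution and incubated for 16 h. Viability was read as CellTiter-Glo luminescence after 30 min at RT.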
In experiment [7] the target is Cellular tumor antigen p53 (Homo sapiens) (UniProt P04637). Nature of the experiment: TOX21_p53_BLA_p5_ratio: Tox21 HCT-116 p53 Agonism Beta-lactamase Assay, Ratio, Phase 5 (AID 2283599). The method, boiled down: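 Beta-lactamase reporter ratio (blue 460 nm over green 530 nm, 405 nm excitation) after 2 h CCF4-AM loading, in HCT-116 cells exposed 16 h at 37 C to compounds pinned at 217-fold dilution. Increases relative to DMSO baseline scored.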

A short description of experiment [8]: TOX21_p53_BLA_p5_viability: Viability Assessment in the Tox21 HCT-116 p53 Agonism Beta-lactamase Assay, Phase 5 (AID 2283600). Put shortly:
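Compounds, pinned from DMSO at 217-fold dilution, were left on the cells for 16 h. The viability endpoint was ATP content measured by CellTiter-Glo luminescence, where falling signal reflects cytotoxicity.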

In experiment [9] the target is Cellular tumor antigen p53 (Homo sapiens) (UniProt P04637). The experiment can be described thus: TOX21_p53_BLA_p4_ratio: Tox21 HCT-116 p53 Agonism Beta-lactamase Assay, Ratio, Phase 4 (AID 2283601). The method, boiled down: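 Signal is the blue/green (460nm/530nm) ratio of cleaved versus uncleaved CCF4-AM substrate, read after 2 h substrate loading. Cells were HCT116 carrying the p53-responsive beta-lactamase reporter, dosed 16 h at 37C, 5% CO2; CellTiter-Glo measured in parallel.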

A short description of experiment [10]: Tanguay_ZF_120hpf_MORT_legacy: (Legacy) Oregon State University Tanguay Lab 120 Hour Post-fertilization zebrafish Assay for Mortality (AID 2283633).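 As to AC50: fitted as increase in binary mortality versus DMSO negative control.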 Put shortly: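 Brightfield scoring of embryo death (binary) at 24 and 120 hpf; static exposure 6–120 hpf, 28C, sealed and foil-covered. Pronase-dechorionated 5D wild-type larvae, single embryo per well. DMSO 0.64% v/v; trimethyltin chloride 5uM positive control.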

Experiment [11] can be described thus: Tanguay_ZF_120hpf_YSE_legacy: (Legacy) Oregon State University Tanguay Lab 120 Hour Post-fertilization zebrafish Assay for Yolk Sac Edema (AID 2283634).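 As to AC50: actives raise the incidence of yolk sac edema above the DMSO baseline.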 The method, boiled down: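 Binary brightfield scoring of yolk sac edema at 120 hpf; DMSO baseline, gain-of-signal fitting. Dechorionated 5D larvae, one per well, static exposure 6–120 hpf, 28C, 0.64% DMSO. Dead embryos not scored.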

Experiment [12] is described as follows: Tanguay_ZF_120hpf_AXIS_legacy: (Legacy) Oregon State University Tanguay Lab 120 Hour Post-fertilization zebrafish Assay for Body Axis Malformation (AID 2283635).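 As to AC50: potency for an increased fraction of larvae scored with body axis malformation.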 The method, boiled down:
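Embryos: 5D wild-type, pronase-dechorionated 4 hpf; static exposure 6–120 hpf, 28C, sealed, dark, 1 embryo/well, 0.64% DMSO. 120 hpf axis malformation scored present/absent; dead embryos excluded. Analysed as gain of signal vs DMSO.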

Experiment [13] in a line: Tanguay_ZF_120hpf_EYE_legacy: (Legacy) Oregon State University Tanguay Lab 120 Hour Post-fertilization zebrafish Assay for Eye Malformation (AID 2283636). Put shortly:
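Read-out is binary presence or absence of eye malformation, scored by brightfield microscopy at 120 hpf. Single larvae were exposed from 6 hpf in embryo medium containing 0.64% DMSO, with DMSO as baseline.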

A short description of experiment [14]: Tanguay_ZF_120hpf_SNOU_legacy: (Legacy) Oregon State University Tanguay Lab 120 Hour Post-fertilization zebrafish Assay for Snout Malformation (AID 2283637). Put shortly:
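Snout malformation read as a yes/no call on brightfield images of 120 hpf larvae (Tropical 5D strain). Static exposure began at 6 hpf on dechorionated embryos in 0.64% DMSO, with gain of signal analysed versus DMSO controls.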

The nature of experiment [15]: Tanguay_ZF_120hpf_JAW_legacy: (Legacy) Oregon State University Tanguay Lab 120 Hour Post-fertilization zebrafish Assay for Jaw Malformation (AID 2283638).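 As to AC50: active means more embryos with jaw malformation than DMSO controls.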 Put shortly: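 Binary jaw-malformation calls at 120 hpf by brightfield imaging; DMSO (0.64% v/v) = baseline. Embryos: 5D wild-type, pronase-dechorionated, one per well from 6 hpf, static exposure, 28C, sealed, dark.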

Experiment [16] is described as follows: Tanguay_ZF_120hpf_OTIC_legacy: (Legacy) Oregon State University Tanguay Lab 120 Hour Post-fertilization zebrafish Assay for Otic Vesicle Malformation (AID 2283639). Put shortly:
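Tropical 5D wild-type zebrafish embryos were exposed statically in sealed, foil-covered plates at 28C until 120 hpf, with 0.64% (vol/vol) DMSO final. Otic vesicle malformation was scored present/absent by brightfield microscopy, with DMSO as baseline.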

Experiment [17] can be described thus: Tanguay_ZF_120hpf_SOMI_legacy: (Legacy) Oregon State University Tanguay Lab 120 Hour Post-fertilization zebrafish Assay for Somite Malformation (AID 2283647). The method, boiled down: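 Binary brightfield scoring of somite defects at 120 hpf in 5D wild-type larvae; one dechorionated embryo per well, static exposure from 6 hpf, 28C, sealed and dark. Final DMSO 0.64%; trimethyltin chloride 5uM positive control.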

The nature of experiment [18]: Tanguay_ZF_120hpf_CFIN_legacy: (Legacy) Oregon State University Tanguay Lab 120 Hour Post-fertilization zebrafish Assay for Caudal Fin Malformation (AID 2283649). The method, boiled down:
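Dechorionated 5D wild-type zebrafish, static exposure 6–120 hpf, 28C, sealed and dark, 0.64% v/v DMSO final. Binary fin-malformation call at 120 hpf, brightfield; gain of signal vs DMSO baseline.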

The nature of experiment [19]: Tanguay_ZF_120hpf_PFIN_legacy: (Legacy) Oregon State University Tanguay Lab 120 Hour Post-fertilization zebrafish Assay for Pectoral Fin Malformation (AID 2283648).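 Also: each larva judged yes or no for fin defect by brightfield with dead larvae skipped.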 Put shortly: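 5D WT zebrafish; pronase dechorionation 4 hpf; 1 embryo/well at 6 hpf; static exposure to 120 hpf, 28C, sealed, foil-covered; final DMSO 0.64% v/v; 5 uM trimethyltin chloride positive control; fin defect scored yes/no.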

Chain of Cellular tumor antigen p53 (Homo sapiens) (P04637 whole entry, looked up): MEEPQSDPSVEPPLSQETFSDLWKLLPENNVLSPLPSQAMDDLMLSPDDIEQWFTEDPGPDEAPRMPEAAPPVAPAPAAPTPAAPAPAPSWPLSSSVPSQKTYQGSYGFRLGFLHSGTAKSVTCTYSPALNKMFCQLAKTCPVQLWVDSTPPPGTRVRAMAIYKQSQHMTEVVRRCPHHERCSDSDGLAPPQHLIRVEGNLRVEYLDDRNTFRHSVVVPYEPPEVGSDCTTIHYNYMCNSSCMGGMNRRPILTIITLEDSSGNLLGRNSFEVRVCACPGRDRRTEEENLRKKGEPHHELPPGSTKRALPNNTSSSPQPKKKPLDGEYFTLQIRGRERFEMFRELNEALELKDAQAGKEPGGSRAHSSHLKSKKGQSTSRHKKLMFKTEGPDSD

As a reminder, the AC50 is the midpoint of the concentration-response curve, whichever way the signal moves. `Oc1cc(Cl)ccc1Oc1ccc(Cl)cc1Cl`: the half-maximal activity concentration (AC50) in [1] was 66.3 µM (active) and 51.2 µM (active) and 39.8 µM (active); in experiment [2], 31.6 µM (active); in experiment [3] it was 73.1 µM (active); in experiment [4], 54.2 µM (active); in [5], 78.1 µM (active); in experiment [6] it was 41.3 µM (active). For the same compound, the AC50 is 81.1 µM (active) in experiment [7], 48 µM (active) in [8], 79 µM (active) in [9] and 26.5 µM (active) in experiment [10]. For the same compound, the call in experiment [1], in experiment [2], in experiment [3], in experiment [6], in [7] and in [8] was inactive. Also, the outcome in experiment [9], in experiment [10], in [11], in experiment [12], in [13] and in experiment [14] was inactive. In addition, the outcome in experiment [15], in experiment [16], in [17] and in [18] was inactive.
Consider `CN1CSC(=S)N(C)C1`, for which the call in [2], in experiment [3], in experiment [4], in experiment [5], in experiment [6] and in [7] was inactive. For the same compound, the compound was classed as inactive in [8], in experiment [9], in experiment [10], in [16], in [17] and in [19]. The half-maximal activity concentration (AC50) in experiment [11] was 26.6 µM (active); in experiment [12], 21.3 µM (active); in experiment [13] it was 34.9 µM (active); in experiment [14], 24.9 µM (active); in experiment [15] it was 8.18 µM (active).
Regarding `O=C(O)CCCOc1ccc(Cl)cc1Cl`, the compound was classed as inactive in experiment [1], in experiment [2], in experiment [3], in experiment [4], in [5] and in experiment [6]. Moreover, the result in [7], in experiment [8], in [9], in [10], in experiment [13] and in experiment [14] was inactive. The compound was classed as inactive in experiment [15], in experiment [17] and in experiment [18]. For the same compound, the AC50 in [11] was 42.6 µM (active); in experiment [12] it was 48.7 µM (active).
As for `O=C(O)C(F)(F)C(F)(F)C(F)(F)C(F)(F)C(F)(F)C(F)(F)C(F)(F)F`, the compound was called inactive in experiment [1], in experiment [2], in [3], in experiment [4], in experiment [5] and in experiment [6]. The result in experiment [7], in [8], in [9], in [10], in experiment [11] and in experiment [12] was inactive. The outcome in experiment [13], in [14], in [15], in experiment [16], in [17] and in [18] was inactive.
